The whole screen tested about 5,500 compounds, of which about 2,000 (36%) were called active. Roughly 18% stayed inconclusive and do not appear here. No stated cut-off is given here; in the data, active means normalized growth mostly below about 0.91 (no sharp cut-off); inconclusive means no clear call, values can overlap the other calls; inactive means mostly above about 0.92. Some of the results follow.
Experiment: chemical genetic growth profiling, strain panel (AID 1159580);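 further: tested at 20 µM; growth read once vehicle control cultures reached saturation at 30 °C; 1 = growth at the plate median or of vehicle wells; lower values mean less growth of the strain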
Conditions: growth OD

Measured: normalized growth

CC(=O)O[C@H]1C[C@@H](OC(C)=O)C(C)(C)C2CC(=O)[C@]3(C)C(CC[C@@]4(C)[C@H](C(=O)O)OC(=O)C5OC543)[C@]21C (stereo partly specified)
inactive: S. cerevisiae deletion strains, locus YJR066W, strain TOR1, active compounds read low 0.96 | S. cerevisiae deletion strains, locus YKL009W, strain mrt4, active compounds read low 0.996 | S. cerevisiae deletion strains, locus YKL068W, active compounds read low 0.988 | S. cerevisiae deletion strains, locus YKL085W, strain MDH1 (second series), active compounds read low 1 | S. cerevisiae deletion strains, locus YKL085W, strain MDH1, active compounds read low 1 | S. cerevisiae deletion strains, locus YKL160W, strain elf1, active compounds read low 0.99 | S. cerevisiae deletion strains, locus YKL190W, strain CNB1, active compounds read low 0.987 | S. cerevisiae deletion strains, locus YKR001C, strain vps1, active compounds read low 1.01 | S. cerevisiae deletion strains, locus YKR026C, strain gcn3, active compounds read low 1 | S. cerevisiae deletion strains, locus YKR091W, strain srl3, active compounds read low 0.978 | S. cerevisiae deletion strains, locus YLL001W, strain dnm1, active compounds read low 1 | S. cerevisiae deletion strains, locus YLL026W, active compounds read low 0.981 | S. cerevisiae deletion strains, locus YLL041C, strain sdh2, active compounds read low 0.989 | S. cerevisiae deletion strains, locus YLR027C, strain aat2, active compounds read low 1 | S. cerevisiae deletion strains, locus YLR039C, strain RIC1, active compounds read low 1.06 | S. cerevisiae deletion strains, locus YLR058C, strain SHM2, active compounds read low 0.985 | S. cerevisiae deletion strains, locus YLR102C, strain apc9, active compounds read low 1 | S. cerevisiae deletion strains, locus YLR113W, strain HOG1, active compounds read low 0.968 | S. cerevisiae deletion strains, locus YLR221C, strain rsa3, active compounds read low 1.01 | S. cerevisiae deletion strains, locus YLR258W, strain gsy2, active compounds read low 0.995 | S. cerevisiae deletion strains, locus YLR262C, strain YPT6 (second series), active compounds read low 0.978 | S. cerevisiae deletion strains, locus YLR262C, strain YPT6, active compounds read low 1.05 | S. cerevisiae deletion strains, locus YLR268W, strain sec22, active compounds read low 0.954 | S. cerevisiae deletion strains, locus YLR320W, strain mms22, active compounds read low 1.02 | S. cerevisiae deletion strains, locus YLR342W, strain FKS1 (second series), active compounds read low 0.972 | S. cerevisiae deletion strains, locus YLR342W, strain FKS1, active compounds read low 1.01 | S. cerevisiae deletion strains, locus YLR357W, strain rsc2, active compounds read low 1 | S. cerevisiae deletion strains, locus YLR370C, strain arc18, active compounds read low 0.981 | S. cerevisiae deletion strains, locus YLR371W, strain rom2, active compounds read low 0.985 | S. cerevisiae deletion strains, locus YLR384C, strain iki3, active compounds read low 0.998 | S. cerevisiae deletion strains, locus YLR418C, strain cdc73, active compounds read low 1.07 | S. cerevisiae deletion strains, locus YML016C, strain PPZ1, active compounds read low 0.976 | S. cerevisiae deletion strains, locus YML032C, strain rad52, active compounds read low 0.981 | S. cerevisiae deletion strains, locus YML120C, strain ndi1, active compounds read low 0.993 | S. cerevisiae deletion strains, locus YML124C, strain tub3, active compounds read low 0.989 | S. cerevisiae deletion strains, locus YMR058W, strain fet3, active compounds read low 0.982 | S. cerevisiae deletion strains, locus YMR078C, strain ctf18, active compounds read low 0.975 | S. cerevisiae deletion strains, locus YMR125W, strain sto1, active compounds read low 0.98 | S. cerevisiae deletion strains, locus YMR129W, active compounds read low 0.976 | S. cerevisiae deletion strains, locus YMR205C, strain PFK2, active compounds read low 1.01 | S. cerevisiae deletion strains, locus YMR223W, strain ubp8, active compounds read low 0.993 | S. cerevisiae deletion strains, locus YMR231W, strain pep5, active compounds read low 0.991 | S. cerevisiae deletion strains, locus YMR307W, strain GAS1, active compounds read low 0.984 | S. cerevisiae deletion strains, locus YNL067W, strain RPL9B, active compounds read low 1.04 | S. cerevisiae deletion strains, locus YNL071W, strain lat1, active compounds read low 1.01 | S. cerevisiae deletion strains, locus YNL128W, strain TEP1, active compounds read low 0.951 | S. cerevisiae deletion strains, locus YNL153C, strain GIM3, active compounds read low 1.02 | S. cerevisiae deletion strains, locus YNL183C, strain NPR1, active compounds read low 0.972 | S. cerevisiae deletion strains, locus YNL209W, strain ssb2, active compounds read low 0.982 | S. cerevisiae deletion strains, locus YNL233W, strain BNI4, active compounds read low 1.03 | S. cerevisiae deletion strains, locus YNL248C, strain rpa49, active compounds read low 0.964 | S. cerevisiae deletion strains, locus YNL250W, strain rad50, active compounds read low 0.993 | S. cerevisiae deletion strains, locus YNL271C, strain bni1, active compounds read low 0.996 | S. cerevisiae deletion strains, locus YNL298W, strain CLA4, active compounds read low 0.99 | S. cerevisiae deletion strains, locus YNL307C, strain MCK1, active compounds read low 0.999 | S. cerevisiae deletion strains, locus YNL322C, strain KRE1 (second series), active compounds read low 1.01 | S. cerevisiae deletion strains, locus YNR049C, strain mso1, active compounds read low 0.972 | S. cerevisiae deletion strains, locus YNR052C, strain pop2, active compounds read low 1.03 | S. cerevisiae deletion strains, locus YOL012C, strain htz1 0.975 | S. cerevisiae deletion strains, locus YOL147C, strain pex11, active compounds read low 0.992 | S. cerevisiae deletion strains, locus YOR001W, strain rrp6, active compounds read low 1.01 | S. cerevisiae deletion strains, locus YOR061W, strain CKA2, active compounds read low 0.964 | S. cerevisiae deletion strains, locus YOR069W, strain VPS5, active compounds read low 0.99 | S. cerevisiae deletion strains, locus YOR070C, strain gyp1, active compounds read low 1 | S. cerevisiae deletion strains, locus YOR080W, strain dia2, active compounds read low 0.983 | S. cerevisiae deletion strains, locus YOR083W, strain WHI5, active compounds read low 1.01 | S. cerevisiae deletion strains, locus YOR106W, strain vam3, active compounds read low 0.982 | S. cerevisiae deletion strains, locus YOR136W, strain idh2, active compounds read low 0.985 | S. cerevisiae deletion strains, locus YOR144C, strain elg1, active compounds read low 0.994 | S. cerevisiae deletion strains, locus YOR184W, strain ser1, active compounds read low 0.968 | S. cerevisiae deletion strains, locus YOR231W, strain MKK1, active compounds read low 1.02 | S. cerevisiae deletion strains, locus YOR265W, strain rbl2, active compounds read low 1 | S. cerevisiae deletion strains, locus YOR270C, strain vph1, active compounds read low 1.02 | S. cerevisiae deletion strains, locus YOR290C, strain snf2, active compounds read low 0.969 | S. cerevisiae deletion strains, locus YOR316C, strain cot1, active compounds read low 0.986 | S. cerevisiae deletion strains, locus YPL051W, strain arl3, active compounds read low 0.99 | S. cerevisiae deletion strains, locus YPL078C, strain atp4, active compounds read low 0.985 | S. cerevisiae deletion strains, locus YPL106C, strain sse1, active compounds read low 1 | S. cerevisiae deletion strains, locus YPL240C, strain hsp82, active compounds read low 0.993 | S. cerevisiae deletion strains, locus YPL256C, strain CLN2, active compounds read low 1.01 | S. cerevisiae deletion strains, locus YPR119W, strain clb2, active compounds read low 0.994 | S. cerevisiae deletion strains, locus YPR141C, strain kar3, active compounds read low 0.986 | S. cerevisiae deletion strains, locus YPR163C, strain tif3, active compounds read low 0.998 | S. cerevisiae deletion strains, locus YPR167C, strain met16, active compounds read low 0.988 | S. cerevisiae deletion strains, strain wtn01, active compounds read low 0.983 | S. cerevisiae strains, strain wild type, active compounds read low 0.974

Source: PubChem BioAssay AID1159580 (chemical genetic matrix, 2015)
